The target of test [1] is Sphingosine kinase 1 (Homo sapiens) (UniProt Q9NYA1). The note with it: at 1 µM.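 Further: mean SPHK1 inhibition value reported from the GSK PKIS kinase panel screen.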
The target in test [2] is T1, Sphingosine kinase 2 (Homo sapiens) (UniProt Q9NRA0).
T1 sequence (whole entry): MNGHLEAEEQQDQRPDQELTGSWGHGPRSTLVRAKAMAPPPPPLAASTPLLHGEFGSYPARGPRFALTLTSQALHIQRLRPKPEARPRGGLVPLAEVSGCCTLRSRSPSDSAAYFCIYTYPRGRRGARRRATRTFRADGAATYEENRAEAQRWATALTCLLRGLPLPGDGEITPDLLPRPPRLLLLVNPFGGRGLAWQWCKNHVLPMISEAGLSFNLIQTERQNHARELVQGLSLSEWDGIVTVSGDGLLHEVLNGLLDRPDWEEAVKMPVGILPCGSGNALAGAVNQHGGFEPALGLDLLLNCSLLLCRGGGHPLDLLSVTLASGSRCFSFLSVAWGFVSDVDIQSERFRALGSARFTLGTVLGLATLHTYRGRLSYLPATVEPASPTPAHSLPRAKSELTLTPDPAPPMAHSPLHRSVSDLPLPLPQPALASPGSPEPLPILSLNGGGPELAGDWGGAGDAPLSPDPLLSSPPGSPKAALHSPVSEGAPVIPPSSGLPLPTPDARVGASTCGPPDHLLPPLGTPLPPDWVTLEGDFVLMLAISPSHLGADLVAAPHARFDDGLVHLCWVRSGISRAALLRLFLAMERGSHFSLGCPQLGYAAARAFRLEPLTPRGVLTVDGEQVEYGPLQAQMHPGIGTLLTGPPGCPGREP
The note with it: at 0.1 µM.

Test [3] concerns the target T1, Sphingosine kinase 2 (Homo sapiens). The note with it: at 1 µM.
The target of test [4] is Casein kinase II subunit alpha (Homo sapiens) (UniProt P68400). The note with it: at 0.1 µM.
Sequence of Casein kinase II subunit alpha (Homo sapiens) (P68400 whole entry, looked up): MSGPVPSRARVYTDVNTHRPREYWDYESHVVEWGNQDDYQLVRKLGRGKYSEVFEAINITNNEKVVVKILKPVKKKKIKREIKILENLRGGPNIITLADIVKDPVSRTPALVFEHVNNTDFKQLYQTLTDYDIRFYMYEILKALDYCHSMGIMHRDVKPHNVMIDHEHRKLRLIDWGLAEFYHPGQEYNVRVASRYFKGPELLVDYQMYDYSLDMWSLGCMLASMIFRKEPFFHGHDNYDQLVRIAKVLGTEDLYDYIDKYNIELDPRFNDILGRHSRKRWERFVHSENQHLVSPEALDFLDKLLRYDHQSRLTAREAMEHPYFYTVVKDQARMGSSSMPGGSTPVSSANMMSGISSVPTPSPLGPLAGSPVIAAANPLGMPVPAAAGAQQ
For test [5] the target is unchanged. The note with it: at 1 µM.
Test [6] concerns the target T2, Inhibitor of nuclear factor kappa-B kinase subunit alpha (Homo sapiens) (UniProt O15111).
T2 sequence (whole entry): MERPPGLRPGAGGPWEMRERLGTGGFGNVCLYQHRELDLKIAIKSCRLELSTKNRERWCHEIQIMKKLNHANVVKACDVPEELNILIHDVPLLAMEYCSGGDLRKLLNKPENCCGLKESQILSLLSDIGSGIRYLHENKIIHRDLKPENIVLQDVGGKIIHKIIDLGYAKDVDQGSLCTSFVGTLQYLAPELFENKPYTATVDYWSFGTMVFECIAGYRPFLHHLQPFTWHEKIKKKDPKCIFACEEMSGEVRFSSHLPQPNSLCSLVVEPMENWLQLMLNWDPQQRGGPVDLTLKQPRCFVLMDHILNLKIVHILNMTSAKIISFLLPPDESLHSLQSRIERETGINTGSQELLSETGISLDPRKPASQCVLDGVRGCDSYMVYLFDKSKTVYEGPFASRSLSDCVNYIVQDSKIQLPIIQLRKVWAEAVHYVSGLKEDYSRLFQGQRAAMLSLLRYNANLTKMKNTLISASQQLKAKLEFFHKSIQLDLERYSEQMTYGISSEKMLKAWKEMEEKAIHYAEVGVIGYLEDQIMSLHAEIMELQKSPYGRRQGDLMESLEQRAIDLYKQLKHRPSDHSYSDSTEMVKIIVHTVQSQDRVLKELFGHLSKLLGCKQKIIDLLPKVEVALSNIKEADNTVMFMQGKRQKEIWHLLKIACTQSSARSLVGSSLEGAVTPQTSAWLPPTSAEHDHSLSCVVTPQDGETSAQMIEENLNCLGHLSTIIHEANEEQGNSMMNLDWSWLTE
The note with it: at 0.1 µM.

The target in test [7] is T2, Inhibitor of nuclear factor kappa-B kinase subunit alpha (Homo sapiens). The note with it: at 1 µM.
For test [8], the target named is T3, Inhibitor of nuclear factor kappa-B kinase subunit beta (Homo sapiens) (UniProt O14920).
T3 sequence (whole entry): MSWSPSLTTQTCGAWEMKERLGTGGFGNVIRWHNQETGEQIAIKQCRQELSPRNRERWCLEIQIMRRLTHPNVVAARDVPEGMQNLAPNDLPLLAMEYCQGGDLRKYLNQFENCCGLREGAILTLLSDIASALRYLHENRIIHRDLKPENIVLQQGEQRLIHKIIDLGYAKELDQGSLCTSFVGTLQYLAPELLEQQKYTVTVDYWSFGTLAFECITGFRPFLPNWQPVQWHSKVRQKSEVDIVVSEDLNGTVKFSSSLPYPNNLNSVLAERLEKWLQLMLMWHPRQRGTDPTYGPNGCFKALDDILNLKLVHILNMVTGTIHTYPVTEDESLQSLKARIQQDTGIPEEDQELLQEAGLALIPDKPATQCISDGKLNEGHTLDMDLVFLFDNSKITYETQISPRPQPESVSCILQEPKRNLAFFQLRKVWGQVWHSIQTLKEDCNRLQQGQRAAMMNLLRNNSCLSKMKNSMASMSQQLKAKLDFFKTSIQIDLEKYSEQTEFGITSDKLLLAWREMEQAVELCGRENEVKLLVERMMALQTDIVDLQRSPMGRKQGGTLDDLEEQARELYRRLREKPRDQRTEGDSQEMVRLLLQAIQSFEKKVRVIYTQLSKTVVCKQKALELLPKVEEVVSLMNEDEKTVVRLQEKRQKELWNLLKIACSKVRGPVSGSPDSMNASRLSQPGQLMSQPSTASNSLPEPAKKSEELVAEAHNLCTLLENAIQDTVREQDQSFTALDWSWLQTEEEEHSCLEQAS
The note with it: at 0.1 µM.

The target of test [9] is T3, Inhibitor of nuclear factor kappa-B kinase subunit beta (Homo sapiens). The note with it: at 1 µM.
Test [10] addresses T4, Inhibitor of nuclear factor kappa-B kinase subunit epsilon (Homo sapiens) (UniProt Q14164).
T4 sequence (whole entry): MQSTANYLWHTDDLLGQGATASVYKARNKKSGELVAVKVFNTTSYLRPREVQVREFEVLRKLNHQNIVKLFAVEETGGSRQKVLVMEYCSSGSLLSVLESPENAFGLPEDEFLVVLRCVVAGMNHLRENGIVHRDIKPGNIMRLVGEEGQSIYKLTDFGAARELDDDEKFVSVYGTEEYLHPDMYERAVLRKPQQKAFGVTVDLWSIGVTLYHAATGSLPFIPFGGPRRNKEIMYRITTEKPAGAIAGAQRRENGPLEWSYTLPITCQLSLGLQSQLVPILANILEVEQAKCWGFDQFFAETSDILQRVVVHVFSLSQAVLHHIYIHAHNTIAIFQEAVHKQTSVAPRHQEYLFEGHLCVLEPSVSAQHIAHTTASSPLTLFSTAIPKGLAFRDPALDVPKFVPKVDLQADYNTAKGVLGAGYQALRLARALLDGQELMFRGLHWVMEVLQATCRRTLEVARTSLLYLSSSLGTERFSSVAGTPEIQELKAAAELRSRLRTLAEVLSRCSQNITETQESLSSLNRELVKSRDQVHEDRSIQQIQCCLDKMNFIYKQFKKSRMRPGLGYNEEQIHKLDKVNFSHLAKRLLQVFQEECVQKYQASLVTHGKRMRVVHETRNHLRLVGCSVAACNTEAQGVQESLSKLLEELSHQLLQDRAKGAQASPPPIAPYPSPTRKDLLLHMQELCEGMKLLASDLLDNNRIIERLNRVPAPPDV
The note with it: at 0.1 µM.

For test [11], the target named is T4, Inhibitor of nuclear factor kappa-B kinase subunit epsilon (Homo sapiens). The note with it: at 1 µM.
In test [12] the target is T5, Serine/threonine-protein kinase Nek1 (Homo sapiens) (UniProt Q96PY6).
T5 sequence (whole entry): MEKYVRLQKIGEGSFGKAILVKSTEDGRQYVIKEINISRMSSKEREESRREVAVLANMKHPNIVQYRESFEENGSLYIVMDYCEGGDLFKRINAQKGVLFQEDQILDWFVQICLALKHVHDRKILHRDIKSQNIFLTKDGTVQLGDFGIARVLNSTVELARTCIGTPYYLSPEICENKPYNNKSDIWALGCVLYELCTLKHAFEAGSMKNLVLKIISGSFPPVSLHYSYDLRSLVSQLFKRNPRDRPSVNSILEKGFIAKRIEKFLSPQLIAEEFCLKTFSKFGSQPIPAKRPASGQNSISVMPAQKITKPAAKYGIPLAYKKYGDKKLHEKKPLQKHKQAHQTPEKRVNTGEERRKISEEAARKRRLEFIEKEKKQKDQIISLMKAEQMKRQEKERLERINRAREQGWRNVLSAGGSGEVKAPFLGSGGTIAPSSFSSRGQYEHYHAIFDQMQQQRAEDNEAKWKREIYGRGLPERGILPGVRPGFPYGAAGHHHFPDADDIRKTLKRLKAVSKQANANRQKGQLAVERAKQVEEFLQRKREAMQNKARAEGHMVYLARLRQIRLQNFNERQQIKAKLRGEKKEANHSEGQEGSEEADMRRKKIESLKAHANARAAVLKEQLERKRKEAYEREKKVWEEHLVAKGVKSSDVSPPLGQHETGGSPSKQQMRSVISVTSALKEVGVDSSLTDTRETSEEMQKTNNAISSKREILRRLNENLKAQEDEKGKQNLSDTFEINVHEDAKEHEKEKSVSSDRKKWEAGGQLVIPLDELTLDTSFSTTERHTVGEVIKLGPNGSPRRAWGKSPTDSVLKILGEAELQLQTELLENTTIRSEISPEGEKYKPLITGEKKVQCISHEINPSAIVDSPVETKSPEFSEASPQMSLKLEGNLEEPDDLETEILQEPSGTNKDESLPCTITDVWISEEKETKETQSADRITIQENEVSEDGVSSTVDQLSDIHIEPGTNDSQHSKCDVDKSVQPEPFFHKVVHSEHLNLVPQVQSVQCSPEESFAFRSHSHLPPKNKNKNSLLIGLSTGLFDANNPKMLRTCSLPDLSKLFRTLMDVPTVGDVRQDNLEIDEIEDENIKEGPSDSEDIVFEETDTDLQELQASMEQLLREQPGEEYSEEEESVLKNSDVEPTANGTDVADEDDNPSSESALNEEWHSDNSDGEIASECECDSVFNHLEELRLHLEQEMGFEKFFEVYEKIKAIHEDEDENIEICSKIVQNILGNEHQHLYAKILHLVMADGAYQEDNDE
The note with it: at 0.1 µM.

Test [13] deals with T5, Serine/threonine-protein kinase Nek1 (Homo sapiens). The note with it: at 1 µM.
The target of test [14] is T6, Serine/threonine-protein kinase Nek2 (Homo sapiens) (UniProt P51955).
T6 sequence (whole entry): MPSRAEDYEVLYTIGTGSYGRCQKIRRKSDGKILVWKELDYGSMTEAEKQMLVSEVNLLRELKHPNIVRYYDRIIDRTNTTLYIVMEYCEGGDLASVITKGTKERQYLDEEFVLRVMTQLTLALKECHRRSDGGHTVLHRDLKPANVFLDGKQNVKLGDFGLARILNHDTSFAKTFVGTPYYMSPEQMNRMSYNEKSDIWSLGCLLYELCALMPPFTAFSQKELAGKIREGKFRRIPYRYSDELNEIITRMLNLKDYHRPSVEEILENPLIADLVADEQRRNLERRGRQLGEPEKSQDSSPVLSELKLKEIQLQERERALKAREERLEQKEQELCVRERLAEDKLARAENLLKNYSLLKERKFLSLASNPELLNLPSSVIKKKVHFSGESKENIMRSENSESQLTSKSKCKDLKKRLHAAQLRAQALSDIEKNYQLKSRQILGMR
The note with it: at 0.1 µM.

Test [15] addresses T6, Serine/threonine-protein kinase Nek2 (Homo sapiens). The note with it: at 1 µM.
Test [16] addresses Serine/threonine-protein kinase Nek6 (Homo sapiens) (UniProt Q9HC98). The note with it: at 0.1 µM.
For test [17] the target is unchanged. The note with it: at 1 µM.
Test [18] addresses Serine/threonine-protein kinase Nek7 (Homo sapiens) (UniProt Q8TDX7). The note with it: at 0.1 µM.
Test [19] shares this target. The note with it: at 1 µM.
Test [20] deals with T7, Serine/threonine-protein kinase Nek9 (Homo sapiens) (UniProt Q8TD19).
T7 sequence (whole entry): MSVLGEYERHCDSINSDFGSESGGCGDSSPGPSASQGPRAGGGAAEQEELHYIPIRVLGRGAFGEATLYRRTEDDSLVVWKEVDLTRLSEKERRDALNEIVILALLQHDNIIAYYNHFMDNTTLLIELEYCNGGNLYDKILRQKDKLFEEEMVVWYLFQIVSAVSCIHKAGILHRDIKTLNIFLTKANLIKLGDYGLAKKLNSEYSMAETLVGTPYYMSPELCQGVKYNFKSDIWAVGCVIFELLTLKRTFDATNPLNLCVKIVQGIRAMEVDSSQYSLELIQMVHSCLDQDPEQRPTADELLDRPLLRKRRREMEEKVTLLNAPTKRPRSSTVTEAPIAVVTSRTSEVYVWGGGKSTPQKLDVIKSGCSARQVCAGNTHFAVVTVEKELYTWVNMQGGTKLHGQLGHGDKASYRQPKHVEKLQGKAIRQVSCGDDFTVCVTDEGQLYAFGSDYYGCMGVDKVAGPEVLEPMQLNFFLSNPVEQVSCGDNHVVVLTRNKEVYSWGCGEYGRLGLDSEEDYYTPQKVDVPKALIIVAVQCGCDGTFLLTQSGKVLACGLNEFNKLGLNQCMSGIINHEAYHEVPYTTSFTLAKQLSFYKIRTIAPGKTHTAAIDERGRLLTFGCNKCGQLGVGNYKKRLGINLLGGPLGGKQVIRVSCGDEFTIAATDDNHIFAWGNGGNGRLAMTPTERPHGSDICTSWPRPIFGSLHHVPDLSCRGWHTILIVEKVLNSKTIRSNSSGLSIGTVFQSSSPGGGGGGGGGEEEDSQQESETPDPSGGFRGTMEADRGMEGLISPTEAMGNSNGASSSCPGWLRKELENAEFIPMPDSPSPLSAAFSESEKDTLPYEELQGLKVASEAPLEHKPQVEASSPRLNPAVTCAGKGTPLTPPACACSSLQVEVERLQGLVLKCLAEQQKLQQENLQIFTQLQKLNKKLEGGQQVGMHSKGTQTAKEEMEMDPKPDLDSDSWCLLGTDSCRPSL
The note with it: at 0.1 µM.

Consider one compound from ChEMBL document CHEMBL1961873, “Compounds: GSK PKIS; Assays: Nanosyn kinase panel” (2012).

Sequence of Serine/threonine-protein kinase Nek7 (Homo sapiens) (Q8TDX7 whole entry, looked up): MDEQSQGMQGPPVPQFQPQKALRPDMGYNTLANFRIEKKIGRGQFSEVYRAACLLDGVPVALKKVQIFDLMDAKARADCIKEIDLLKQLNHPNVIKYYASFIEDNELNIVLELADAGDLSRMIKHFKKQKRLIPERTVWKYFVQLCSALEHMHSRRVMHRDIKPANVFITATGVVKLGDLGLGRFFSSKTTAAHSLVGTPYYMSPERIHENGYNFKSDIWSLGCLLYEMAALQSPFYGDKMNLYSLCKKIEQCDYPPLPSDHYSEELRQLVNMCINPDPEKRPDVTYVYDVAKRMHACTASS
Sequence of Serine/threonine-protein kinase Nek6 (Homo sapiens) (Q9HC98 whole entry): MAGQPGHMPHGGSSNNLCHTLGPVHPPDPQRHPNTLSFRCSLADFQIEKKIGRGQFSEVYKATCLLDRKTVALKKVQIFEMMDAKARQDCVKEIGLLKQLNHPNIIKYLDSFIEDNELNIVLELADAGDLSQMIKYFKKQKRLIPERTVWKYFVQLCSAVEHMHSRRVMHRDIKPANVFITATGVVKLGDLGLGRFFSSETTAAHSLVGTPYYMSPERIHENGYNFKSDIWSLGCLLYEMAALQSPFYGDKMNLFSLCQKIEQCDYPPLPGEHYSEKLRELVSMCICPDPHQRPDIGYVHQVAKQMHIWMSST
Sequence of Sphingosine kinase 1 (Homo sapiens) (Q9NYA1 whole entry): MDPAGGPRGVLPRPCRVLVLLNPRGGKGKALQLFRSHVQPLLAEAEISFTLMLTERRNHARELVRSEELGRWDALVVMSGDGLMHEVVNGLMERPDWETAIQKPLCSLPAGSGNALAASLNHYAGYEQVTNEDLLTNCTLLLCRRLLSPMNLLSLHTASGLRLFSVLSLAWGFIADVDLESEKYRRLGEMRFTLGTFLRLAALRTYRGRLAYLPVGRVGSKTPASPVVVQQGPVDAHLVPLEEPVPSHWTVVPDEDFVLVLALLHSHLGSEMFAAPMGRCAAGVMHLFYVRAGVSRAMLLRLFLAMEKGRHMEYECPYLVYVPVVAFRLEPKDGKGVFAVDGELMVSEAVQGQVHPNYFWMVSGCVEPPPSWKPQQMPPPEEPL

Take `c1ccc(-c2n[nH]cc2-c2ccnc(-c3ccc(OCCn4ccnc4)cc3)c2)nc1`: the inhibition in test [1] was -1.64%; in [2], -0.27%; in test [3] it was 0.04%; in test [4], 1.26%; in test [5], 2.53%; in [6], 4.99%. Besides, the inhibition in test [7] is 3.64%; in [8] it was 0.37%; in test [9] it was -0.43%; in test [10], 0.86%; in [11], 2.18%; in [12], 0.35%. Moreover, the inhibition in test [13] was found to be 2.46%; in [14], 0.51%; in test [15], 1.73%; in test [16], 0.49%; in [17], 4.21%; in test [18], 2.27%. The figures for the inhibition in [19] and in test [20] were 2.32% and 2.13%, respectively.
